# “And” between values parts separate entries of the source, which are not always exact repeats. Equal entries are not always repeated. Hit rate of the full screen: of about 330,000 compounds, about 1,800 (0.55%) were called active. The entries come from a sample that favours actives as a whole. Unmarked numbers belong to inactive results. Rule as the data show it: active = growth inhibition above about 68%; inactive = the rest.
# Test: growth inhibition of ugtP-null S. aureus, primary screen, RN4220 ugtP deletion, OD600 (AID 1259309);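 also: plate controls were untreated wells for no effect and antibiotic for full effect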
# Conditions: 16 h, stronger effect = higher value
row,SMILES,growth inhibition
1,COc1ccc2c(c1)OC(O)(C(F)(F)C(F)F)CC2=O (configuration not stated),99.4% (active)
2,O=C(CNC(=O)c1ccc(-c2ccccc2)cc1)OCc1ccc(Cl)cc1,19.4%
3,CC(CC(=O)N1CCN(C=O)CC1)=NNC(=O)c1ccc(Cl)cc1,3.18%
4,COc1ccc(C(=O)NN=Cc2ccc(OC)c(CN3CCCc4ccccc43)c2)cc1,-10.3%
5,COc1ccc(C=NNC(=O)c2cc[n+]([O-])cc2)cc1,2.45%
6,CCn1c(/C=C/c2ccc([N+](=O)[O-])o2)nc2ccccc2c1=O,11.7%
7,COc1ccc2sc(-c3ccc(S(C)(=O)=O)cc3)c(C#Cc3cncn3C)c2c1,-24.1%
8,N#C/C(=C/c1ccc(Cl)cc1)NC(=O)c1ccccc1,-7.93%
9,CCn1c(SCCC(C)C)nnc1-c1c[nH]c2ccccc12,-3.66%
10,Cc1ccc(-c2csc(N3CCCC3C(=O)NCCn3c(-c4ccncc4)nc4ccccc43)n2)cc1 (configuration not stated),12.4%
11,Cc1ccc(C(=O)NC(=S)Nc2ccccc2C)cc1,83.5% (active)
12,NC(=O)C1CCN(C(=O)COc2cccc3cccnc23)CC1,-13.3%
13,COC(=O)C1=C(C(=O)OC)C2N(C)c3ccccc3[C@@]23CC(CO)N(C(=O)c2cccs2)C3=N1 (some centres not stated),3.42%
14,CCc1ccc(NC(=O)c2ccc(Cn3cc([N+](=O)[O-])cn3)cc2)cc1,5.62%
15,COc1ccc(C2CC(=O)C=C(c3ccc4ccn(C)c4c3)C2)cc1 (configuration not stated),4.99%
16,O=C(C=Cc1ccccc1Cl)Nc1ccncc1,-22.9%
17,COc1ccc(S(=O)(=O)N2CCN(c3ncnc4c(-c5ccccc5)nsc34)CC2)cc1,5.08%
18,COc1ccc(CNC(=O)CCN2C(=O)c3ccccc3C2=O)cc1,0.235%
19,CC(C)C(NC(=O)c1ccc(Cl)cc1)C(=O)O (configuration not stated),0.934%
20,COC(=O)C1C[C@@]2(O)C(O)C(O)C(O)CC2N1Cc1cc(F)ccc1F (some centres not stated),-1.93%
21,O=C(CCl)N(Cc1cccc([N+](=O)[O-])c1)c1cccc(Cl)c1,97.8% (active)
22,COc1cccc(C=NNc2ncnc(N)c2[N+](=O)[O-])c1OC,-0.174%
23,Brc1ccccc1C1Nc2cccc3cccc(c23)N1,-4.74%

row,SMILES,growth inhibition
1,O=C(NCc1ccc2c(c1)OCO2)c1c(-c2ccsc2)sc2ccccc12,13.5%
2,Cc1ccsc1C(=O)OCC(=O)c1cc(C)n(CC2CCCO2)c1C (configuration not stated),0.578%
3,Cc1c(CN2CCC(CO)(CCOc3ccccc3)CC2)[nH]c2ccc(Cl)cc12,95.4% (active)
4,Fc1ccc(-c2ccc(C=Nn3cnnc3)o2)cc1,3.75%
5,CCOC(=O)C1(CCOc2ccccc2)CCN(Cc2cc(OC)cc(OC)c2)CC1,2.42%
6,CC(=NNc1cccc(C(=O)O)c1)c1cc2ccccc2o1,5.08%
7,ON=C1CC2(CC(=NO)C1=NO)OCCO2,-5.45%
8,COc1ccc(Cl)cc1NC(=O)CN(C)C(=O)c1cc2ccccc2cc1OC,-3.53%
9,N=C1C(c2nc3ccccc3s2)=C(O)CN1NC(=O)c1ccc([N+](=O)[O-])cc1,-0.97%
10,OCc1ccc(-c2ccccc2)c(-c2ccccc2)c1,89.2% (active)
11,O=C(COC(=O)c1cc[n+]([O-])cc1)Nc1ccc(Cl)c(C(F)(F)F)c1,-2.28%
12,CC(C)c1ccc2c(c1)c(SC(C)(C)C)c(CC(C)(C)C(=O)O)n2Cc1ccc(Cl)cc1,101% (active)
13,COc1ccccc1NC(=O)CC(C)=NNC(=O)c1ccccn1,3.4%
14,Oc1ccc(C=NNc2cccc3cccnc23)c(O)c1,3.39%
15,COC(=O)C1=C(c2ccc3ccccc3c2)CC2CCC1N2C(=O)NCc1ccc(F)cc1 (configuration not stated),12%
16,COc1cccc(-c2cnc(OC(C)(C)C)nc2OC(C)(C)C)c1,99.2% (active)
17,Cc1nnc(SCC(=O)Nn2cnnc2)s1,-2.34%
18,S=C(Nc1ccccc1)Nc1ccc2ccccc2c1,-7.81%
19,COc1cc(C=Nn2c(C)nc3ccccc3c2=O)ccc1O,2.48%
20,CCOC(=O)c1ccc(NC(=O)c2nc[nH]c2C(=O)NC(Cc2ccccc2)C(=O)OC(C)(C)C)cc1 (configuration not stated),-22.8%
21,Cn1cncc1C#Cc1c(-c2ccsc2)sc2ccccc12,89% (active)
22,CC(Oc1ccc2ccccc2c1)C(=O)NNC(=S)NC(=O)c1ccco1 (configuration not stated),91.7% (active)
23,CCC1=C(OC(=O)N(CC)CC)N2C(=O)OC(=NCC3CC3)[C@]2(Cc2ccccc2)C2C1=CCC1C(=O)N(CC(=O)OC)C(=O)C12 (some centres not stated),5.55%

row,SMILES,growth inhibition
1,C#CCNC(=O)C1=CC(c2csc3ccccc23)CC(OCCCCO)O1 (configuration not stated),-11.2%
2,Cc1ccc(OCC(=O)NN=Cc2ccc3c(c2)OCO3)cc1C,-11%
3,COC(=O)c1ccc(SCc2ccccc2)nc1,3.84%
4,COc1ccc(C2=NN(c3nc4ccccc4s3)C(=O)C2)cc1,99% (active)
5,CC1COc2ccccc2N1C(=O)c1ccc(F)cc1 (configuration not stated),-0.431%
6,CC(C)(C)OC(=O)C1=C(CO)CS[C@@H]2[C@H](NC(=O)Cc3ccccc3)C(=O)N12,101% (active)
7,CC1CN(C(C)CO)C(=O)Cc2cc(NC(=O)CCC(F)(F)F)ccc2OC1CN(C)S(=O)(=O)c1ccc(Cl)cc1 (configuration not stated),4.94%
8,Cc1cccc(NC(=S)Nc2ccc(Cl)c(Cl)c2)c1,98.9% (active)
9,O=S(=O)(c1ccccc1)c1nc(-c2ccccc2)oc1NCCCN1CCOCC1,2.69%
10,NC(=O)N1CCCC1C(=O)Nc1ccc(Cl)c(Cl)c1 (configuration not stated),3.8%
11,COc1ccc(-c2cnnc(NN=Cc3ccc(OC)c(OC)c3)n2)cc1,-0.988%
12,C[C@]12CCC3c4ccc(OC(=O)c5ccccc5)cc4CCC3C1CCC2O (some centres not stated),19.4%
13,Cn1c(SCC(=O)NN=Cc2ccc([N+](=O)[O-])s2)nnc1-c1ccccc1,100% (active)
14,Cc1cc(C)nc(N=C(N)Nc2ccc(SC(F)F)cc2)n1,20%
15,C=C[C@]1(C)CC(OC(=O)CSCCN(CC)CC)[C@]2(C)C(C)CC[C@]3(CCC(=O)C32)C(C)C1O (some centres not stated),99.9% (active) and 100% (active)
16,COc1cc(C=NNC(=S)NCCN2CCOCC2)ccc1O,11.5%
17,Cc1ccc(SC(=NS(=O)(=O)c2ccc(Cl)cc2)c2ccccc2)cc1,60.7%
18,O=C(CN1CCN(Cc2ccccc2)CC1)NN=Cc1ccc(Br)s1,-1.87%
19,CCOc1cc(C=NNC(=O)C(O)(c2ccccc2)c2ccccc2)ccc1OC(=O)c1ccco1,0.814%
20,CCC(C)N1CCC2(CC1)N=c1c(c3c4c5c(C)c(O)c3c(O)c1=NC(=O)C(C)=CC=CC(C)C(O)C(C)C(O)C(C)C(OC(C)=O)C(C)C(OC)C=CO[C@@](C)(O5)C4=O)N2 (some centres not stated),99.6% (active)
21,CCOc1cc(C=NNC(=O)c2nnn(-c3nonc3N)c2C)ccc1OCc1cccc(F)c1,-21.1%
22,CNC(=S)NN=Cc1c(C(=O)OC)cnn1-c1ccc(F)cc1F,2.84%
23,COc1cccc(C=NNC(=O)c2cc(-c3cccn3C)n[nH]2)c1,-20.1%

row,SMILES,growth inhibition
1,O=C(c1cccc([N+](=O)[O-])c1)N1CCN(Cc2ccccc2)CC1,9.07%
2,Cc1c(CCOC(=O)c2cc([N+](=O)[O-])ccc2Cl)sc[n+]1CCCCS(=O)(=O)[O-],-10.2%
3,c1ccc(C2C3CN(Cc4cccnc4)C(c4ccccc4)C34CC2(c2ccccc2)C4)cc1 (configuration not stated),0.638%
4,O=C(/C=C/c1ccco1)NC(=S)N1CCCCC1,7.55%
5,Cc1ccc2nc(NN=Cc3ccccc3C#N)nc(-c3ccccc3)c2c1,11.2%
6,COC(=O)c1cc(OC)ccc1-c1ccc(OC)cc1,24.4%
7,CCC(C)(C)c1ccc(OCC(=O)N(C)C)c(C(C)(C)CC)c1,93.1% (active)
8,O=C(NN=Cc1ccc(F)cc1)c1ccc(F)cc1,3.85%
9,Cc1ccc(C=NNC(=O)CSc2nc3ccccc3n2C)s1,0.402%
10,CCc1ccc2c(c1)C(=O)C[C@]1(CCCC(C)C1)O2 (some centres not stated),5.31%
11,CCN(CC)CCCSc1nc2ccccc2s1,5.71%
12,Clc1cc(-c2ccc(C=Nn3cnnc3)o2)ccc1Br,-3.77%
13,O=C(CSc1nc2ccccc2c(=O)n1-c1ccccc1F)N1CCOCC1,-0.774%
14,CCOC(=O)c1c(NC(=O)Cn2nc(C(F)(F)F)cc2C)sc2c1CCC2,2.33%
15,Clc1ccc(Nc2ccc3ccccc3n2)cc1,-34.6%
16,CCc1nc(C)ccc1OCC(=O)N(CC)CC,2.97%
17,CCCOC(=O)Nc1sc2c(c1C(=O)OCC)CCC2,91.5% (active)
18,COc1cc(C(=O)NN=Cc2cc([N+](=O)[O-])cs2)cc(OC)c1OC,2.4%
19,CCCCC1CC1C(NC(=O)c1cccs1)c1ccc(C(F)(F)F)cc1 (configuration not stated),3.18%
20,Cc1ccc(NC(=S)NN=C2CC(C)(C)Oc3ccc(O)cc32)cc1,-1.6%
21,O=c1[nH]ncc(NN=Cc2cccnc2)c1Cl,8.44%
22,Cc1cc(C(=O)NNC(=S)Nc2ccccc2C)cs1,-0.4%
23,O=C(COc1ccccc1)NCC(=O)NN=C/C=C/c1ccccc1,2.76%

# Reference: PubChem BioAssay AID1259309 (ICCB-Longwood Screening Facility, Harvard Medical School, 2017)
